The source of these data is PubChem BioAssay.

Experiment [1] relates to Human papillomavirus type 1a protein E7 (residues 44-93). In words: HPV1a E7 fragment binders on microarrays, primary screen, biochemical, small-molecule microarray, residues 44-93, 635 nm fluorescence (AID 1108).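 Further: E7 fragment applied at 1 µg/mL in TBST for 1 h at 4 C; score combines spot fluorescence with its signal to noise ratio.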 The settings on record: small-molecule microarray binding, fluorescence 635 nm; higher = more signal.
A short description of experiment [2]: modulators of HCV replicon luciferase signal, primary screen, HCV replication inhibitor project, Huh7 cells, luciferase reporter (AID 1109).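 Further: huh7 hepatoma cells harbouring a luciferase neomycin HCV replicon reporter; luciferase luminescence as measure of HCV replicon replication; test concentration not given here.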 The settings on record: 48 h, higher = more signal.
Experiment [3] has as its target Left-right determination factor 2 (Homo sapiens) (UniProt O00292). Put plainly: LEFTY2 binders on small-molecule microarrays, primary screen, biochemical, small-molecule microarray, 635 nm fluorescence scan (AID 1110). To be noted: LEFTY2 binding, higher = more signal.
The target of experiment [4] is Calmodulin-1 (Homo sapiens) (UniProt P0DP23). Put plainly: CALM1 binders on microarrays, EGTA buffer, profiling panel, biochemical, small-molecule microarray, Cy5-labelled CALM1 (AID 1111).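 Further: labelled calmodulin applied in Tris saline Tween buffer holding calcium plus EGTA and DTT.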 The settings on record: Cy5-CALM1 binding fluorescence, higher = more signal.
The target is the same in experiment [5]. In words: calcium-bound CALM1 binders on microarrays, profiling panel, artefact control for SMM control-protein annotation, biochemical, small-molecule microarray, Cy5-labelled CALM1, plus calcium (AID 1112).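 Further: score merges spot fluorescence with signal to noise from triplicate slides.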 The settings on record: Cy5-CALM1 binding fluorescence, higher = more signal.
A short description of experiment [6]: small-molecule microarray binders of probe aWnt5a, primary screen, biochemical, biotinylated probe, 635/667 nm fluorescence (AID 1113).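 Further: score merges 667 nm fluorescence intensity with signal-to-noise per printed feature.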 The settings on record: higher = more signal.
Experiment [7] is described as follows: small-molecule microarray binders of probe aShh, primary screen, biochemical, biotinylated probe, 635/667 nm fluorescence (AID 1114).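 Further: probe is biotin-labelled aShh protein from a stem cell growth factor screen; measures binding of labelled protein to compounds printed on the slide; score merges feature fluorescence at 667 nm with signal-to-noise.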 The settings on record: higher = more signal.
The nature of experiment [8]: small-molecule microarray binders of probe aNog, primary screen, biochemical, biotinylated probe, 635/667 nm fluorescence (AID 1115).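 Further: probe is biotinylated aNog protein used at 0.15 µg/mL for 1 h at 4 C; z-score combines 667 nm fluorescence of each spot with its signal to noise.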 The settings on record: higher = more signal.
The target of experiment [9] is Torsin-1A-interacting protein 1 (Homo sapiens) (UniProt Q5JTV8). Put plainly: LAP1 binders from COS7 cell lysate, primary screen, small-molecule microarray, 635/667 nm fluorescence (AID 1116). To be noted: COS7-hLAP1 lysate binding, 635 nm fluorescence, higher = more signal.
The target of experiment [10] is Alpha-bungarotoxin (Bungarus multicinctus) (UniProt P60615). In words: alpha-bungarotoxin binders on microarray, profiling panel, artefact control for SMM control protein annotation, biochemical, small-molecule microarray, Alexa647 label, 635/667 nm fluorescence (AID 1117). To be noted: alpha-BTX-A647 binding fluorescence, higher = more signal.
Chain of Alpha-bungarotoxin (Bungarus multicinctus) (P60615 whole entry, looked up): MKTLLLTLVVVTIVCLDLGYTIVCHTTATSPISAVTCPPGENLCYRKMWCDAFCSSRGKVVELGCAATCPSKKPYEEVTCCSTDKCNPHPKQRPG

Chain of Torsin-1A-interacting protein 1 (Homo sapiens) (Q5JTV8 whole entry, looked up): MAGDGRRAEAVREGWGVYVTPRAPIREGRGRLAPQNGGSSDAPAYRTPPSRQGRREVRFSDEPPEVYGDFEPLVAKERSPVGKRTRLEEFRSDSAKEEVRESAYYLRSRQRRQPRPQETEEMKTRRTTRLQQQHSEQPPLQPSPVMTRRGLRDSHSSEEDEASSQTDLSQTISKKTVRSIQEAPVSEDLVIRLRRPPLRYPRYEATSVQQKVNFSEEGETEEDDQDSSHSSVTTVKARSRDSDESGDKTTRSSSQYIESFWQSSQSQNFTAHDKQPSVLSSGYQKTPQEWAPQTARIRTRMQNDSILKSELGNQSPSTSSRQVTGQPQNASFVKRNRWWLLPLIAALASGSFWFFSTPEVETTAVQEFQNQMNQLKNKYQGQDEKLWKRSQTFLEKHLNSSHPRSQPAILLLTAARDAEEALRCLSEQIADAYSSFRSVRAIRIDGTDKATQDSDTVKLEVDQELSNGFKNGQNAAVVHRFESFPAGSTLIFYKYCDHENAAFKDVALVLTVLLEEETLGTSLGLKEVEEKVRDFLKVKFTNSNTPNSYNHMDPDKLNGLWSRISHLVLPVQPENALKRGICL
Chain of Left-right determination factor 2 (Homo sapiens) (O00292 whole entry, looked up): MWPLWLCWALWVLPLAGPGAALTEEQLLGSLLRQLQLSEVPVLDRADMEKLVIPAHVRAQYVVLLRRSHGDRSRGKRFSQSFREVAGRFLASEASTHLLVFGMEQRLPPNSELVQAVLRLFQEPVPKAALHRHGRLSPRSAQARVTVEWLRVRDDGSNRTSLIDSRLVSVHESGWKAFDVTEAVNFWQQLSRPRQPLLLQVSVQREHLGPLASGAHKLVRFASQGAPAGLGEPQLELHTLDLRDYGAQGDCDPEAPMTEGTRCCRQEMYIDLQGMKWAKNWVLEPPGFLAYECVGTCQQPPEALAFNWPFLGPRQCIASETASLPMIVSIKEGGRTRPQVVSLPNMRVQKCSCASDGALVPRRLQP

Consider `COC(=O)[C@@]1(Cc2ccc(F)cc2)[C@H]2c3cc(C(=O)N4CCCC4)n(Cc4ccc(S(C)(=O)=O)cc4)c3C[C@H]2CN1C(=O)c1ccccc1`, for which the composite z-score amounted to 1.38 in experiment [1]; 0.533 in [3]; 1.36 in [4]; 1.05 in experiment [5]; 0.25 in experiment [6]; 0.232 in experiment [7]. Moreover, the composite z-score came out at 1.89 in experiment [8], 0.186 in experiment [9] and 0.453 in [10]. Also, the z-score in [2] is -1.88.
With `N#Cc1ccc(NN2C(C(O)C(c3ccccc3)c3ccccc3)C=CC3C(=O)N(c4ccccc4)C(=O)C32)cc1` (stereo not given), the composite z-score is 1.46 in experiment [1]; 0.0908 in experiment [3]; 1.87 in experiment [4]; 0.609 in [5]; 0.0768 in experiment [6]; 0.392 in [7]. Also, the figures for the composite z-score in [8], in experiment [9] and in experiment [10] were 1.72, 0.307 and 1.91, respectively. In addition, in [2], the z-score was -0.734.
Turning to `CCCC#C[Si](O[C@H](CC)c1cn(Cc2cccc(Cl)c2)nn1)(C(C)C)C(C)C`, the composite z-score was 1.3 in [1]; 0.431 in experiment [3]; 0.0375 in experiment [4]; 0.169 in experiment [5]; -0.0944 in [6]; -0.153 in experiment [7]. Moreover, the figures for the composite z-score in experiment [8], in experiment [9] and in experiment [10] were -0.307, 0.545 and -0.2, respectively. The same compound showed a z-score in experiment [2] of -0.113.
Turning to `C=CCNC(=O)[C@@H]1[C@H]2C(=O)O[C@H](c3ccccc3)[C@H](c3ccccc3)N2[C@H](c2ccc(O)cc2)[C@@]12C(=O)N(C(=O)OCCOC)c1ccc(C#CCNC(N)=O)cc12`, the composite z-score in experiment [1] came out at 1.32; in [3] it was 0.31; in [4], 1.83; in [5], 0.294; in experiment [6], 0.0017; in experiment [7], 1.68. Further, the values for the composite z-score in experiment [8], in [9] and in experiment [10] were 0.681, 1.45 and 0.83, respectively. For the same compound, the z-score in experiment [2] was -0.578.
For `O=C1C2C=CC(C(O)c3cc(C(F)(F)F)cc(C(F)(F)F)c3)N(n3cnnc3)C2C(=O)N1Cc1ccccc1` (stereo not given), the composite z-score in [1] is 1.11; in [3], -0.63; in experiment [4], 0.538; in [5], -0.374; in experiment [6], -0.0161; in experiment [7] it was 0.14. Further, the composite z-score in [8] is 0.705; in [9] it was -0.133; in [10] it was -0.0735. In experiment [2], this compound showed a z-score of -0.418.
With `CC(C)C(=C=CC[C@H](O)c1ccc(OCCO)cc1)CCO`, the composite z-score was 1.39 in [1]; 0.131 in experiment [3]; 0.219 in experiment [4]; -0.729 in [5]; -0.0107 in experiment [6]; 0.163 in [7]. Besides, the composite z-score in experiment [8] came out at 0.508; in [9], 0.828; in experiment [10], 0.663. This compound also returned a z-score in experiment [2] of -0.119.
As to `CCOC(=O)C[C@H]1[C@H](OC(=O)c2cc3ccccc3oc2=O)[C@@H](NC(=O)c2ccccc2)c2cc(OCCCO)ccc2N1C(=O)c1ccc2ccccc2n1`, the composite z-score is 0.55 in [1]; 0.782 in experiment [3]; 0.183 in experiment [4]; -0.505 in experiment [5]; -0.0758 in experiment [6]; -0.237 in [7]. Also, the results for the composite z-score in experiment [8], in experiment [9] and in experiment [10] were -0.242, 0.79 and 0.137, respectively. The z-score in experiment [2] is -0.765.
As for `C=CCNC(=O)[C@@H]1[C@H]2C(=O)O[C@H](c3ccccc3)[C@H](c3ccccc3)N2[C@H](c2ccc(OCCO)cc2)[C@@]12C(=O)Nc1ccc(C#CCC(C(=O)OC)C(=O)OC)cc12`, the composite z-score in experiment [1] is 0.637; in experiment [3] it was 0.608; in experiment [4], 0.263; in experiment [5], -0.224; in experiment [6], 0.105; in experiment [7] it was 0.147. Also, the composite z-score stood at 0.914 in experiment [8], 1.19 in [9] and 1.8 in [10]. Further, in experiment [2], the z-score was -2.18.
In the case of `COc1ccc([Si](C)(C)[C@@H]2[C@@H](CCO)O[C@]3(C(=O)N(Cc4ccc(N(C=O)c5ccccc5)cc4)c4ccccc43)[C@H]2C)cc1`, the composite z-score in experiment [1] is 0.121; in experiment [3] it was 0.0196; in [4], 1.32; in experiment [5], 0.973; in [6] it was -0.0203; in experiment [7], 0.385. Besides, the composite z-score in [8] was found to be 0.286; in experiment [9], 0.419; in experiment [10] it was 1.62. Besides, the z-score in [2] was -4.67.
As for `COc1ccc(C(O)C2C=CC3C(=O)N(Cc4ccccc4)C(=O)C3N2n2cnnc2)cc1OCc1ccccc1` (stereo not given), the composite z-score in experiment [1] was 0.958; in [3], -0.355; in experiment [4], 0.0367; in experiment [5], -0.485; in experiment [6] it was -0.096; in experiment [7], -0.18. Further, the values for the composite z-score in experiment [8], in experiment [9] and in experiment [10] were 0.393, 0.383 and 0.161, respectively. The z-score in [2] was -1.04.
